Test results: PubChem BioAssay (NCATS)
Inconclusive results are not listed. Entries that show only a call come without a potency. Activity calls are given as the source filed them. Calls follow the shape of the dose curve; as a rule, active = well fitted cell-killing curve with a large enough effect; inconclusive = small, poorly fitted or top-dose-only effect, or effect the other way, or another doubt; inactive = no such curve, though single readings can be large or run the other way.

Assay: Identifying Small Molecule Inhibitors of Pancreatic Cancer Stem Cells (A2780, Spheroid) (AID 1259357);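 also: spheroids pre-formed over 14 days in stem cell medium on hydrogel; compound exposure lasted 48 h before the ATP luminescence read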
Details: Potency: A2780 spheroid viability; series mostly up to 46.1 µM
From the text: Progenitor-like cancer cells, often referred to as cancer stem cells (CSC), are believed to be the drivers of therapeutic resistance and rapid recurrence. CSCs are postulated to reside in specific niches characterized by low oxygen tension, limited nutrient supply, and high redox load. Selectively targeting CSC, alone or in combination with cytotoxic agents, as a means to produce durable remissions is an appealing concept. Modeling these cells in in vitro setting is an important step in finding new therapies and/or targets. Multiple reports highlight that forcing cells in culture into 3-dimensionaly architectures (spheroids) re-establishes key progenitor-like transcriptional signatures. Pancreatic cancer is among the diseases with the most dismal outlook which is driven, largely, by recurance following front-line therapies. […] In hopes of deriving new insight into the targeting of these pancreatic CSCs we examined three established pancreatic cancer cell lines in cytotoxicity assays versus a collection of approved and investigational drugs. Importantly, we screened these lines as traditional monolayer (2D) and spheroid (3D) formats to gain an appreciation of agents with differential activity.
Multicellular tumor spheroids from Panc1, MiaPaCa-2, and the primary low-passage tissue culture line SB.06 were seeded in stem cell media (SCM) in nonadherent 6-well plates coated with hydrogel (Corning Life Sciences, Chelmsford, Mass) and pancreatic spheres generated for 14 days before screening. Cells were seeded into 1536-well solid-bottom white tissue culture treated Greiner Bio One Plates (789173-F) using a MultiDrop Combi (Thermofisher Scientific) dispenser and a small sterile cassette. One column was media alone to be used as a :"no cells" control. The plates were then covered with sterilized stainless steel gasketed lids from Kalypsys. After allowing cells to attach for 4 hours, 23 nL of test compound or control (negative control DMSO and positive control 9.2 uM Bortezomib-final) were added from a 1536-well polypropylene compound source plate to each well using a 1536 head pin tool from Kalypsys. Cells were then incubated for 48 hours at 37C, 95% relative humidity and 5% CO2. After 48 hours, plates were removed from the incubator and 3 uL of CellTiter-Glo (Promega) was added using an Aurora Flying Reagent Dispenser Bioraptor. Plates were incubated at room temperature for 10 minutes prior to reading the luminescence on the Viewlux (PerkinElmer). The relative luciferase units are used to calculate the percent activity using the activity of DMSO in the cells and no cells columns for normalization of no inhibition and full inhibition respectively.
Potency is read from the fitted curve at half-maximal effect.

| Structure (SMILES) | Potency |
| --- | --- |
| O=c1cc(N2CCOCC2)oc2c(-c3cccc4c3sc3ccccc34)cccc12 | 26.4 µM (active) |
| CN1CCN(CCOc2cc(OC3CCOCC3)c3c(Nc4c(Cl)ccc5c4OCO5)ncnc3c2)CC1 | inactive |
| CCOc1ccc(Nc2nc(-c3c(C)nc4ccccn34)cs2)cc1 | 0.296 µM (active) |
| COc1ncc(-c2ccc3nccc(-c4ccnnc4)c3c2)cc1NS(=O)(=O)c1ccc(F)cc1F | 0.132 µM (active) |
| CC(C)(C)COc1ccc(-n2cc(C(=O)O)cn2)cc1C#N | inactive |
| CC(=O)N(C)C1(c2ccccc2)CCN(CCC[C@]2(c3ccc(Cl)c(Cl)c3)CCCN(C(=O)c3ccccc3)C2)CC1 | 18.7 µM (active) |
| O=C(Nc1ccccc1-c1cn2c(CN3CCNCC3)csc2n1)c1cnc2ccccc2n1 | inactive |
| CCOC(CN1C(=O)[C@](CC(=O)Nc2ccc(C)cc2)(NC(=O)Nc2ccc(C)cc2)c2ccccc21)OCC | 0.0059 µM (active) |
| OC[C@H]1O[C@@H](n2cnc3c2NC=NC[C@@H]3O)C[C@H]1O | inactive |
| COc1cc(Nc2ncc(F)c(Nc3ccc4c(n3)NC(=O)C(C)(C)O4)n2)cc(OC)c1OC | inactive |
| COc1cc2ncnc(-n3nc(-c4ccccn4)nc3N)c2cc1OC | inactive |
| CC(C)(C)c1cc(C(=O)O)c(NC(=O)Nc2ccc3[nH]ncc3c2)s1 | inactive |
| O=C1C(Cl)=C(NCCN2CCOCC2)C(=O)c2ncccc21 | 9.35 µM (active) |
| CC(C)(C)C(=O)Oc1ccc2c(c1)nc(NC(=O)c1cccc([N+](=O)[O-])c1)n2CCCO | inactive |
